The source of these data is PubChem BioAssay AID1814 (Broad Institute, 2009).

Each structure is given as a SMILES string. The whole screen tested about 300,000 compounds, of which about 22,000 (7.3%) were called active. Not shown: some 2% with an inconclusive outcome. This is one part of a sample in which actives are shown more often than they occur. Unmarked numbers belong to inactive results. No stated cut-off is given here; in the data, active means activity score below about -60%; inconclusive means mostly about -28% to -61%; inactive means positive scores.

This test in a line: Activators working through SNCA 5'UTR binding (MLPCN) (AID 1814). To be noted: alpha-synuclein 5'UTR reporter, activators screen; hits give low values; tested at 7.5 µM.
As for `O=C(Nc1nc2ccccc2s1)c1ccc2c(c1)OCO2`, the activity score was 53.7%.

For `Cc1ccc(Cc2nc(-c3cccc(C)c3)no2)cc1`, the activity score is -173% (active).

In the case of `O=C(NCCc1ccc(F)cc1)c1n[nH]c2ccccc12`, the activity score was -150% (active).

With `Cc1nn(-c2ccccc2)c(C)c1NC(=O)CCl`, the activity score was -101% (active).

Consider `CCCOc1cccc(C(=O)Nc2nnn(CCC)n2)c1`, for which the activity score is -87.6% (active).

For the molecule `O=C(c1ccco1)N1CCN(C(=O)c2cc(-c3ccccc3F)no2)CC1`, the activity score was -156% (active).

On to `COC(=O)c1ccc(CSc2nncn2C)cc1`, for which the activity score was -112% (active).

With `Cc1cccc(N2Cc3ccccc3C2=NC(=O)c2ccc(Cl)nc2)c1`, the activity score was -115% (active).

For the molecule `Cc1cccc(N2C(=O)C3C(c4ccccc4)OC4(C(=O)c5ccccc5C4=O)C3C2=O)c1` (stereo not drawn), the activity score was -66.3% (active).

In the case of `Cc1cc2oc3ccc(NCCC4CCCN4C)cc3c(=O)c2cc1C` (stereo not drawn), the activity score is -102% (active).

Consider `O=C(Nc1ccc(N2CCOCC2)cc1)c1ccc(-c2ccccc2[N+](=O)[O-])o1`, for which the activity score was -107% (active).

`Cc1ccc(C(=O)Nc2nnc(-c3cccs3)s2)cc1C`: the activity score was -218% (active).

In the case of `N#Cc1nc(Cc2ccccc2)oc1NCCc1ccccc1`, the activity score was -147% (active).

As for `O=C(Nc1cccc(Br)c1)c1ccc2snnc2c1`, the activity score is -93% (active).

Turning to `c1ccc(CSc2nnc(-c3ccco3)n2Cc2ccccc2)cc1`, the activity score was -126% (active).

Regarding `O=[N+]([O-])c1ccc(N/N=C/c2ccccc2)cc1`, the activity score is -210% (active).

Consider `Cc1ccc2nc(-c3ccc(SCC(=O)Nc4cc(C)on4)nc3)[nH]c2c1`, for which the activity score was -160% (active).

`COc1cccc(NC(=S)C(C#N)=C2N(C)c3ccccc3N2C)c1`: the activity score was -86.1% (active).

`CCn1nc(C)c(NC(=O)/C=C/c2ccc(OC)c(COc3ccc(Br)cc3)c2)c1C`: the activity score was 61.8%.

Take `COc1ccc(Br)cc1C(=O)NC(=S)Nc1cc(-c2nc3ccccc3[nH]2)ccc1C`: the activity score was -86.2% (active).

Turning to `O=C(CSCc1ccc(Cl)cc1)N1CCCCC1`, the activity score is -102% (active).

For the molecule `Nc1c(C(=O)c2cccs2)sc2nsc(SCCN3CCCCC3)c12`, the activity score is -213% (active).

`COc1cccc(-c2nn(-c3ccccc3)cc2/C=C(\C#N)C(=O)NCCCn2ccnc2)c1`: the activity score is -65.4% (active).

Regarding `COc1ccc2c(c1)CCc1cn3ncc(C#N)c3nc1-2`, the activity score was 68.1%.

Consider `COc1cc(SC)ccc1C(=O)Nc1nc(C)cs1`, for which the activity score was 96.2%.

For `O=C(Cn1cnc2c(cnn2-c2ccccc2)c1=O)NCc1ccccc1`, the activity score is -148% (active).

Take `Cc1ccc(-c2nc(-c3cccnc3)sc2CC(=O)Nc2ccc(C)c(Cl)c2)cc1`: the activity score is 54.1%.

Take `Cc1cc(N/C=C\C(=O)c2ccc(Cl)c(Cl)c2)no1`: the activity score was -231% (active).
